# Screening results: PubChem BioAssay, several laboratories
# CYP2C9 act – human CYP2C9 activators, primary screen, biochemical, luminescence; activation factor at 5 µM; recombinant CYP2C9, luciferin-H conversion; stronger effect = higher value; factor 1 = untreated enzyme, 0 = blocked; 96,000 tested, 1.4% active; AID 1024, 2008;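 active = activation factor of 2 or more for CYP2C9 at a 5 µM dose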;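 note: 0 = sulfaphenazole-blocked wells and 1 = vehicle-only wells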
# CYP2C9 inh – blockers of cytochrome P450 2C9 activity – biochemical, luminescence, ADME assay, primary screen | CYP2C9 Supersomes, luciferin-H conversion | 96,000 tested, 20% active | inhibition, % at 5 µM | P11712;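 active = blocking of liver enzyme CYP2C9 beyond about 50% at 5 µM, limit read from the data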
# CYP2C19 inhib – blockers of cytochrome P450 2C19 activity – biochemical, luminescence, ADME assay, primary screen | P33261 | CYP2C19 Supersomes, luciferin-H EGE luminescence, 30 min | inhibition, % at 5 µM | 96,000 tested, 21% active | AID 778, 2007;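 active = CYP2C19 inhibition above a set limit at 5 µM in the primary screen, cut at about 50% in these data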;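 note: plate controls were negative control wells for no effect and 2.5 mM tranylcypromine positive control for full effect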
# Target sequence (P33261 whole entry, looked up): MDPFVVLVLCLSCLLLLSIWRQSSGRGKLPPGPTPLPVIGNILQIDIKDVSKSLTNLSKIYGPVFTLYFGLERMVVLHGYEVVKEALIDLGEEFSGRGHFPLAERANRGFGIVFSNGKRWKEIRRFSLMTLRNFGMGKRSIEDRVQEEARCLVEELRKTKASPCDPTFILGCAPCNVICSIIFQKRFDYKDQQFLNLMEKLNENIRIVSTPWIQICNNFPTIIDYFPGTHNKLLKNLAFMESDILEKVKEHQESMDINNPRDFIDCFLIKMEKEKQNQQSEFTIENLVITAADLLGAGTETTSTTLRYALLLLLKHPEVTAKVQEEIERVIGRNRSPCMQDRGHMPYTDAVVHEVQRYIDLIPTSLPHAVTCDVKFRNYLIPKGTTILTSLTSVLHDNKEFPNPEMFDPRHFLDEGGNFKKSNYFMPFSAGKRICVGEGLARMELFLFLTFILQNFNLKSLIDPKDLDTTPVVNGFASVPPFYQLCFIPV
# EphB4 ephrin blk – EphB4-ephrin-B2 interaction antagonists, primary screen, biochemical, TNYL-RAW peptide probe, fluorescence polarization; Ephrin type-B receptor 4 (Homo sapiens), P54760; EphB4 LBD / TNYL-RAW-Alexa532 peptide; inhibition, % at 7 µM; 97,000 tested, 0.15% active;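 active = inhibition above the screen-wide mean inhibition plus 3 SD, cut at about 15% in these data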;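 note: 0% = DMSO wells and 100% = excess unlabeled TNYL-RAW peptide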
# CYP2C19 activ – human CYP2C19 activators, primary screen, biochemical, luminescence; Cytochrome P450 2C19 (Homo sapiens), P33261; recombinant CYP2C19, luciferin-H EGE luminescence; stronger effect = higher value; 0 = fully inhibited enzyme, 1 = untreated enzyme; activation factor at 5 µM; 96,000 tested, under 10 active; AID 1025, 2008;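 active = activation factor of at least 2 at 5 µM in the primary screen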;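 note: 0 = wells with 2.5 mM tranylcypromine and 1 = vehicle-only wells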
# Numbers without * were called inactive; x = no result given. Compounds with a hit are over-represented: about 27% of the library has one in this group of screens.
SMILES,CYP2C9 act,CYP2C9 inh,CYP2C19 inhib,EphB4 ephrin blk,CYP2C19 activ
O=C(Nc1ccccc1)N1CCN(c2cccc(C(F)(F)F)c2)CC1,2*,-100,58*,-1,0.4
Cc1c(N(C(=O)c2cc(=O)[nH]c3ccccc23)C(C)C)c(=O)n(-c2ccccc2)n1C,1,-3,13,1,0.9
CCN=C1SC(C(=O)Nc2ccc(Cl)c(Cl)c2)CC(=O)N1CC (stereo not drawn),0.8,16,42,x,0.6
CN(Cc1ccccc1)c1nc2c(c(=O)[nH]c(=O)n2C)n1CCOc1ccccc1,0.5,54*,34,3,0.7
CCn1cc(S(=O)(=O)CC(=O)NC2CCCCC2)c2ccccc21,1,3,32,5,0.7
CCOC(=O)C1CCCN(CC(O)COc2ccccc2C(C)=O)C1 (stereo not drawn),1,-1,0,-3,1
CCOC(=O)c1sc(NC(=O)c2ccccc2)cc1C,0.7,28,24,3,0.8
CC(C)NC(=S)Nc1ccc(Oc2ccccc2)cc1,0.6,40,72*,-6,0.3
CCOc1cc(S(=O)(=O)NCCc2cccc(C)c2)c(OCC)cc1-n1cnnn1,0.2,80*,36,0,0.6
Cn1c(-c2ccc[nH]c2=O)nc2cc(Cl)ccc21,x,x,x,-3,x
c1ccc(-c2nc(NCc3cccnc3)c3ccccc3n2)cc1,0.4,65*,28,2,0.7
CCOc1ccc(NC(=O)CSc2nnnn2CC(=O)O)cc1,x,x,x,7,x
CCOC(=O)C1CCN(C(=O)Cn2cccc2C(=O)c2ccccc2)CC1,1,3,6,-1,0.9
O=C(CSc1nc2ccccc2c(=O)[nH]1)c1ccc(O)c(O)c1,0.2,77*,22,x,0.8
CC(=O)Nc1cc(-c2nn(C)c(=O)c3ccccc23)ccc1N1CCCCC1,0.4,57*,20,-1,0.8
CCN(CC)C(=O)Cn1cc(/C=C(\C#N)C(=O)N2CCN(c3ccccc3)CC2)c2ccccc21,0.4,56*,71*,1,0.3
CCCCn1nnc(NC(=O)c2ccc(-c3ccccc3)cc2)n1,0.9,9,10,1,0.9
O=C(CN1CCN(S(=O)(=O)c2cc(Cl)ccc2Cl)CC1)Nc1ccc2c(c1)OCCO2,2.2*,-123,54*,x,0.5
CC(C)CNC(=O)c1noc2c1CCCC2,0.8,16,21,x,0.8
Cc1ccc(OCC(=O)Nc2ccc(N(C)C)cc2)cc1,0.9,12,87*,0,0.1
O=C(C1CCN(S(=O)(=O)N2CCC3(CC2)OCCO3)CC1)N1CCN(Cc2ccccc2)CC1,0.9,13,8,1,0.9
COc1ccccc1-n1cnnc1SC1CCOC1=O (stereo not drawn),0.7,34,11,-3,0.9
CCc1c(C)[nH]c2ccccc2c1=O,4.7*,-372,-14,x,1.1
CCOc1ccc2c(c1)N(C(=O)CN1C(=O)CCC1=O)C(C)(C)C=C2C,1,4,19,x,0.8
Cc1ccc(Nc2ncc3c(n2)CC(c2ccco2)CC3=O)c(C)c1 (stereo not drawn),0.3,67*,34,-3,0.7
SMILES,CYP2C9 act,CYP2C9 inh,CYP2C19 inhib,EphB4 ephrin blk,CYP2C19 activ
O=C(Nc1ccccc1)c1cnc(-c2ccccc2)nc1-c1ccccc1,0.7,27,20,-7,0.8
COc1ccc(-c2cnc(SCC(=O)Nc3nc(C(C)(C)C)cs3)n2Cc2ccco2)cc1,x,x,x,-3,x
Cc1csc(C2=C(O)CN(CCc3ccccc3)C2=N)n1,0.9,12,24,-7,0.8
Cc1nn(Cc2ccccc2)c(C)c1NC(=O)c1noc2c1CCc1ccccc1-2,0.4,61*,38,2,0.6
O=C(CNC(=O)c1ccco1)OCC(=O)c1cccc2ccccc12,1.9,-91,5,3,0.9
O=C(CCn1cnc2ccccc2c1=O)Nc1nc2c(s1)CCCC2,0.6,45,15,0,0.8
CCN(CC)S(=O)(=O)c1ccc2[nH]cc(C(=O)NCCC3=CCCCC3)c(=O)c2c1,0.1,91*,76*,-2,0.2
